In PubChem BioAssay (Tox21):
Inconclusive results are not listed. Unmarked numbers belong to inactive results. Calls of active or inactive are those of the source. Calls come from the whole dose curve; as a rule, active = well fitted cell-killing curve with a large enough effect in the repeat runs; inconclusive = weak or mixed curves, or effect the other way; inactive = no such curve, though single readings can be large or run the other way.

Test: qHTS assay for identifying genotoxic compounds that show differential cytotoxicity against isogenic chicken DT40 cell lines with known DNA damage response pathways - wild type cell line (AID 743012); note: nearly all actives have a fitted effect of over 60% in size
Conditions: DT40 wild type chicken cells viability, CellTiter-Glo, 40 h; series mostly up to 68.4 µM; activity change, negative = cytotoxicity: at the top concentration
From the text: U.S. Tox21 Program National Center for Advancing Translational Sciences [NCATS] NIH Chemical Genomics Center [NCGC] U.S. Environmental Protection Agency [EPA] National Institutes of Environmental Health Sciences [NIEHS] National Toxicology Program [NTP] U.S. Food and Drug Administration [FDA] Tox21 Assay Overview: DNA repair pathways play a critical role in cellular homeostasis by repairing DNA damage induced by endogenous processes and xenobiotics. Isogenic chicken DT40 cell lines deficient in different DNA repair pathways can be used to identify genotoxic compounds and aid in characterizing the nature of the DNA damage induced. Two DNA repair-deficient cell lines with disrupted genes, Rad54/Ku70 or Rev3, were used to screen the Tox21 10K compound library. Possible genotoxicity was based on the presence of a significant increase in cytotoxicity in one or more of the DNA repair-deficient cell lines compared to that observed in the parental DNA repair-proficient cell line. CellTiter Glo viability assay (Promega, Madison, WI) was used to measure cell viability in these cells after compound treatment. This assay includes the data from the wild type cell line.
Tox21 Assay Protocol Summary: 300 DT40 wild type cells in 5 uL/well were dispensed into white, solid-bottom 1536-well plates using a Multidrop Combi (ThermoFisher Scientific, Waltham, MA) dispenser. After the assay plates were incubated at 37 C/5% CO2 for approximately 0.5 hour, 23 nL of compounds dissolved in DMSO, positive controls or DMSO only was transferred into the assay plate by a pintool work station (Kalypsys, San Diego, CA). The assay plates were incubated at 37 C/5% CO2 for 40 hours. After 5 uL per well of CellTiter-Glo reagent was added into each well of the assay plates, the plates were incubated for 30 min at room temperature and the luminescence intensity of the plates was measured using a ViewLux (PerkinElmer, Shelton, CT) plate reader.
% is set by controls: 0 for no effect and ±100 for the full control effect; potency is the fitted concentration of half-maximal effect.

SMILES	activity change, negative = cytotoxicity	Potency
O=C(O)c1ccccc1[O-].O=C(O)c1ccccc1[O-].[Zn+2]	13.4%	–
CCC(=O)O[C@](Cc1ccccc1)(c1ccccc1)[C@H](C)CN(C)C	–	38 µM (active)
CN1C2CCC1CC(OC(c1ccccc1)c1ccc(Cl)cc1)C2 (configuration not stated)	–	2.11 µM (active)
COc1cc(C[C@H](C)N)c(OC)cc1Br	–	70.4 µM (active)
CNC(C)[C@@H]1CC[C@@H](N)[C@@H](O[C@H]2[C@H](O)[C@@H](O[C@H]3OC[C@](C)(O)[C@H](NC)[C@H]3O)[C@H](N)C[C@@H]2N)O1 (some centres not stated)	0.779% [at 31.4 µM]	–
C#C[C@]1(OC(=O)CCCCCC)CC[C@H]2[C@@H]3CCC4=CC(=O)CC[C@@H]4[C@H]3CC[C@@]21C	–	2.66 µM (active)
CC[C@@H](O)C(C[C@@H](C)N(C)C)(c1ccccc1)c1ccccc1	–	55.1 µM (active)
CC(=O)O[C@H]1C[C@H](O[C@H]2[C@@H](O)C[C@H](O[C@H]3[C@@H](O)C[C@H](OC4CC[C@@]5(C)C(CC[C@@H]6[C@@H]5CC[C@]5(C)[C@@H](C7=CC(=O)OC7)[C@@H](O)C[C@]65O)C4)O[C@@H]3C)O[C@@H]2C)O[C@H](C)[C@H]1O[C@@H]1O[C@H](CO)[C@@H](O)[C@H](O)[C@H]1O (some centres not stated)	–	2.11 µM (active)
CCC(=O)O[C@H]1[C@@H](N2CCCCC2)C[C@H]2[C@@H]3CC[C@H]4C[C@H](OC(C)=O)[C@@H](N5CCCCC5)C[C@]4(C)[C@H]3CC[C@@]21C	–	2.37 µM (active)
Cc1ccc2c(c1)[C@]13CCCC[C@@H]1[C@H](C2)N(C)CC3	–	26.6 µM (active)
C[C@]12CC[C@H]3[C@@H](CCC4=CC(=O)CC[C@@]43C)[C@@H]1CC[C@@H]2OC(=O)CCc1ccccc1	–	5.45 µM (active)
Clc1ccc([C@@H]2C[C@H]3CC[C@@H]2N3)cn1	0.576%	–
